Compound activity deposited in PubChem by National Center for Advancing Translational Sciences (NCATS).
Glioma ERSR ind = qHTS for Inducers of the Endoplasmic Reticulum Stress Response (ERSR) in Human Glioma: qHTS | U87-MG GRP78 promoter luciferase reporter, 16 h | Potency, µM, most hits filed as activators | actives 0.02% (n = 420,000) | AID 602332, 2012; further: series mostly up to about 76 µM; nearly all actives have a fitted effect of over 35% in size
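Stably transfected U87-MG glioma cells carrying a GRP78-based luciferase sensor; 16 h compound incubation. Luminescence end-point read 10 min after Bright-Glo addition at room temperature.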
Vif-A3G inh = qHTS for Inhibitors of Vif-A3G Interactions: qHTS. HeLa A3G-eYFP + Vif (tagged APOBEC3G with the HIV-1 protein that degrades it), YFP fluorescence, overnight. Potency, µM (doses to about 46.1 µM), actives largely listed as inhibitors. actives 0.076% (n = 410,000). AID 602310, 2012; further: nearly all actives have a fitted effect of over 60% in size
Target sequence (Q9HC16 whole entry, looked up): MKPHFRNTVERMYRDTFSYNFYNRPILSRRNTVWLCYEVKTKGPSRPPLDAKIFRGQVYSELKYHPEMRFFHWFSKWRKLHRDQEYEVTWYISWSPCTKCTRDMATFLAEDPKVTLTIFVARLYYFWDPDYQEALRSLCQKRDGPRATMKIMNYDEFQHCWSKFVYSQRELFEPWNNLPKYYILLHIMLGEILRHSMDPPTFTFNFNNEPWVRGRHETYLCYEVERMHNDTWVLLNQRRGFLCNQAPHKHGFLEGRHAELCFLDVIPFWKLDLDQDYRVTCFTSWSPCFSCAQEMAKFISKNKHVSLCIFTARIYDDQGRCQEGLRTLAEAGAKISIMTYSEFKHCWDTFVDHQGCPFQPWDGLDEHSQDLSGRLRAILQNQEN
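Read-out is eYFP fluorescence (Ex 488/Em 500-530) from Vif-expressing HeLa A3G-eYFP cells; more signal means A3G escaped Vif-mediated degradation. Cells plated overnight, compound pinned in, incubated overnight at 37 deg C.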
PINK1 modulator = A Quantitative High throughput Screen to Identify Chemical Modulators of PINK1 Expression; PINK1 immunofluorescence, high-content cytometry, 24 h; Potency, µM (titrated, usually from 76.6 µM), most hits filed as activators; actives 0.2% (n = 410,000); AID 624263, 2012; active means well fitted activation curve with a large enough effect; inconclusive means small, poorly fitted or top-dose-only effect; cell line not stated here; further: nearly all actives have a fitted effect of over 65% in size
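Stable cell line treated 24 h with compounds at 5 concentrations (CCCP controls), then fixed and immunostained for PINK1 plus nuclear and cell stains; PINK1 immunofluorescence quantified by laser-scanning microplate cytometry.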
Vif-APOBEC3F blk = qHTS for Inhibitors of Vif-A3F Interactions: qHTS; AID 602313, 2012; actives 0.2% (n = 390,000); HeLa A3F-eYFP + Vif (tagged APOBEC3F with the HIV-1 protein that degrades it), YFP fluorescence increase; Potency, µM (titrated, usually from 46.1 µM); further: nearly all actives have a fitted effect of over 65% in size
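HeLa cells stably expressing Vif plus C-terminally eYFP-tagged A3F were seeded, incubated overnight at 37 deg C, dosed with compound, incubated overnight again at 37 deg C. Yellow fluorescence (Ex 488/Em 500-530) reported blocked Vif-mediated A3F-eYFP degradation.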
Abeta yeast res = qHTS for compounds that reverse cellular toxicity of Amyloid beta (A-beta) peptide in yeast: Primary Screen; Potency, µM (titrated, usually from 46.1 µM), usual class: activators; actives 0.063% (n = 410,000); yeast expressing A-beta42, growth rescue, OD600, 48 h; response scale: 0% DMSO, 100% iron-clioquinol control; further: nearly all actives have a fitted effect of over 55% in size
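Growth rescue measured by 600 nm absorbance after 48 h yeast culture at 30 C with compound. Values normalized between DMSO and an equimolar ferric chloride plus clioquinol control.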
FUS suppressor = qHTS for Suppressors of FUS Proteinopathy: Primary screen using FUS-linked yeast assay; AID 1347120, 2019; actives 0.24% (n = 390,000); Potency, µM (top dose mostly 76.6 µM), most hits filed as activators; S. cerevisiae FUS-expressing, growth rescue, OD600, 24 h; further: nearly all actives have a fitted effect of over 55% in size
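Restored growth of FUS-toxic S. cerevisiae, read as 600 nm absorbance after 24 h at 30C in galactose medium (starting OD 0.005). Controls CP55940 and DMSO.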
Numbers stand for hits; i = inactive; ? = inconclusive; nt = no result given. Only some compounds are listed: those with a hit (about 0.69% of all), similar ones and a draw of the others. Unless noted, the call rests on the fitted dose curve; in most records, active means well fitted curve in the direction sought with a large enough effect; inconclusive means small, poorly fitted or top-dose-only effect, or another doubt; inactive means no such curve, though single readings can be large; an effect the other way counts as inactive or inconclusive.

SMILES	Glioma ERSR ind	Vif-A3G inh	PINK1 modulator	Vif-APOBEC3F blk	Abeta yeast res	FUS suppressor
CCOc1cc(/C=C2/C(=N)N3C(=NC2=O)SN=C3S(C)(=O)=O)ccc1OC(=O)c1ccco1	i	i	i	13µM	i	i
Cc1cnc2ccccc2c1/C=C/c1ccc(N(C)C)cc1	i	i	nt	nt	nt	nt
O=C(Nc1ccc([N+](=O)[O-])cc1)Nc1ccc([N+](=O)[O-])cc1	i	nt	nt	nt	nt	nt
COc1ccc(C(=O)OCCN2C(=O)c3ccccc3C2=O)cc1	i	i	11.2µM	i	i	i
c1ccc(Cn2sc(=Nc3ccccc3)nc2-c2ccccc2)cc1	i	i	i	nt	nt	nt
COC(=O)[C@]1(Cc2ccccc2)N[C@H](c2ccc(-c3ccccc3)cc2)[C@@H]2C(=O)N(C)C(=O)[C@@H]21	i	i	i	i	i	i
c1ccc2[nH]c(NN=C3CCCCCC3)nc2c1	i	i	i	22µM	i	i
O=C(Nc1ccc(Oc2ccc(NC(=O)Nc3ccc([N+](=O)[O-])cc3)cc2)cc1)Nc1ccc([N+](=O)[O-])cc1	i	i	28µM	i	i	i
O=C(c1cnn(-c2nccc(-c3ccccc3F)n2)c1C1CC1)N1CCN(CCO)CC1	i	nt	i	nt	nt	nt
CC(NC(=O)/C(=C/c1ccc(OC(F)F)cc1)c1ccccc1)c1ccccc1 (stereo not given)	i	i	45µM	i	i	nt
N=c1c2c(n(Cc3ccc(Br)cc3)c3c1CCC3)CCCC2	i	i	35µM	i	i	i
COc1ccc(NC(=O)c2cnn(-c3ccc(F)cc3F)c2C2CCN(C(=O)OC(C)(C)C)CC2)cc1Cl	i	i	i	i	i	13µM
CCCCCCCCCCCCCCCC[n+]1ccc(C)cc1	i	i	nt	nt	nt	nt
COC(=O)c1cccc(S(=O)(=O)N(Cc2ccco2)Cc2cc3cc(OC)c(OC)cc3[nH]c2=O)c1	i	i	i	i	i	i
CCCn1c(C2CCCN2c2nc(-c3cccc(Br)c3)cs2)nc2ccccc21 (stereo not given)	i	i	i	10µM	i	?
CCSc1nsc(NC(=O)Nc2cccc(F)c2)n1	i	i	?	i	i	i
Cc1ccc2nc(CC(O)(c3ccccc3)c3ccccc3)ccc2c1	i	i	i	i	i	i
O=C(NNC(=O)c1c(O)c2ccccc2[nH]c1=O)c1ccccc1	i	i	i	i	i	i
CC(C)(C)n1ncc2c(=O)n(Cc3ccc(F)cc3Cl)cnc21	i	i	nt	nt	nt	nt
CC1C(c2ccccc2)N(C)C(c2ccccc2)C(C)C1(O)C#Cc1ccccc1 (stereo not given)	i	i	32µM	?	i	i
Nc1ccccc1/C=C/c1ccnc2ccccc12	i	13µM	i	nt	nt	nt
O=C(COc1ccccc1/C=C1\SC(=S)NC1=O)Nc1ccc(F)cc1	i	i	32µM	?	i	i
CC(C)(C)c1nnc(N/N=C/c2ccccc2)n(N)c1=O	i	i	i	i	i	nt
CCOC(=O)[C@]12CCCC=C1N(Cc1ccc(OC)cc1)C(=O)[C@@H]2CC(=O)NCC12CC3CC(CC(C3)C1)C2	nt	nt	nt	nt	nt	18µM
CCOC(=O)N1CCc2c(sc3c2C(=O)NC(c2ccc(N(C)C)cc2)N3)C1 (stereo not given)	i	?	i	11µM	i	i
SMILES	Glioma ERSR ind	Vif-A3G inh	PINK1 modulator	Vif-APOBEC3F blk	Abeta yeast res	FUS suppressor
C=CCNC(=S)NNC(=O)c1ccc(C)c(Cl)c1	i	i	i	i	i	i
CCc1cccc(CC)c1NC(=S)Nc1ccccc1	i	i	i	i	14µM	i
COc1ccccc1C(=O)N[C@@H]1c2ccccc2C2(CCN(Cc3cnn(C)c3C)CC2)[C@H]1O	i	nt	i	nt	nt	nt
COc1cc(/C=C2\SC(=Nc3ccccc3OC)NC2=O)ccc1O	i	?	i	?	i	i
CCCn1c2c(c(=N)c3c1CCC3)CCC2	i	i	i	i	i	i
CC(C)(C)Cc1c(-c2ccc(Cl)cc2)nc2ccc(Br)cn12	i	i	32µM	?	i	i
C#C[C@@]1(OC(C)=O)CC[C@H]2[C@@H]3CCC4=CC(=O)CC[C@@H]4[C@H]3CC[C@@]21C	i	nt	nt	nt	nt	nt
COC(=O)C1=C(C)Nc2nc(-c3ccccc3)nn2C1c1ccc(C)o1 (stereo not given)	i	i	i	i	11µM	i
CCOc1cccc(=O)c2c(C)n(C)c(C)c12	i	i	i	i	i	?
COc1ccc(S(=O)(=O)N(C)C[C@@H]2Oc3c(NC(=O)Nc4ccccc4)cccc3C(=O)N([C@@H](C)CO)C[C@H]2C)cc1	nt	nt	nt	nt	nt	16µM
Cc1c(C(=O)N2CCOc3ccc(Cl)cc3C2)sc2ncnc(NCCc3ccccn3)c12	i	nt	i	nt	nt	nt
O=C(C[n+]1cc(Br)cc2ccccc21)c1ccc(Cl)cc1	i	i	14µM	?	i	i
CCCCn1c(N)c(N(CCC(C)C)C(=O)COC(=O)c2ccc([N+](=O)[O-])s2)c(=O)[nH]c1=O	i	i	?	?	i	i
CCCOc1ccc(CN(C(=O)c2nc(SC(C)C)ncc2Cl)C2CCS(=O)(=O)C2)cc1 (stereo not given)	i	i	i	i	i	35µM
O=C(c1cscn1)N1CCOc2ccc(CN3CCC(Oc4cccnc4)CC3)cc2C1	i	nt	i	nt	nt	nt
CCSc1nnc(NC(=O)C(C)(C(F)(F)F)C(F)(F)F)s1	i	i	25µM	i	i	i
O=C(c1ccc2c(c1)OCO2)N(Cc1cc2cc3c(cc2nc1N1CCOCC1)CCC3)CC1CCCO1 (stereo not given)	i	nt	i	nt	nt	nt
N#CC1=C2SCN(Cc3ccco3)CN2C(=O)CC1c1ccc(Cl)cc1 (stereo not given)	i	i	i	i	i	20µM
